Test results as given in publication PMC4336329 (PLoS ONE, 2015).
The campaign covered roughly 310,000 compounds. About 14,000 (4.5%) showed an effect of 50% or more. Effects have a minus sign here. The entries come from a sample that favours strong results as a whole.

target: human ether-à-go-go-related gene (hERG) potassium channel (human, UniProt Q12809); assay: primary screen, population patch clamp on CHO cells stably expressing hERG; higher = less effect of the substance
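Further: peak tail current of the secondary pulse compared with the same well before compound.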

Chain of human ether-à-go-go-related gene (hERG) potassium channel (Q12809 whole entry, looked up): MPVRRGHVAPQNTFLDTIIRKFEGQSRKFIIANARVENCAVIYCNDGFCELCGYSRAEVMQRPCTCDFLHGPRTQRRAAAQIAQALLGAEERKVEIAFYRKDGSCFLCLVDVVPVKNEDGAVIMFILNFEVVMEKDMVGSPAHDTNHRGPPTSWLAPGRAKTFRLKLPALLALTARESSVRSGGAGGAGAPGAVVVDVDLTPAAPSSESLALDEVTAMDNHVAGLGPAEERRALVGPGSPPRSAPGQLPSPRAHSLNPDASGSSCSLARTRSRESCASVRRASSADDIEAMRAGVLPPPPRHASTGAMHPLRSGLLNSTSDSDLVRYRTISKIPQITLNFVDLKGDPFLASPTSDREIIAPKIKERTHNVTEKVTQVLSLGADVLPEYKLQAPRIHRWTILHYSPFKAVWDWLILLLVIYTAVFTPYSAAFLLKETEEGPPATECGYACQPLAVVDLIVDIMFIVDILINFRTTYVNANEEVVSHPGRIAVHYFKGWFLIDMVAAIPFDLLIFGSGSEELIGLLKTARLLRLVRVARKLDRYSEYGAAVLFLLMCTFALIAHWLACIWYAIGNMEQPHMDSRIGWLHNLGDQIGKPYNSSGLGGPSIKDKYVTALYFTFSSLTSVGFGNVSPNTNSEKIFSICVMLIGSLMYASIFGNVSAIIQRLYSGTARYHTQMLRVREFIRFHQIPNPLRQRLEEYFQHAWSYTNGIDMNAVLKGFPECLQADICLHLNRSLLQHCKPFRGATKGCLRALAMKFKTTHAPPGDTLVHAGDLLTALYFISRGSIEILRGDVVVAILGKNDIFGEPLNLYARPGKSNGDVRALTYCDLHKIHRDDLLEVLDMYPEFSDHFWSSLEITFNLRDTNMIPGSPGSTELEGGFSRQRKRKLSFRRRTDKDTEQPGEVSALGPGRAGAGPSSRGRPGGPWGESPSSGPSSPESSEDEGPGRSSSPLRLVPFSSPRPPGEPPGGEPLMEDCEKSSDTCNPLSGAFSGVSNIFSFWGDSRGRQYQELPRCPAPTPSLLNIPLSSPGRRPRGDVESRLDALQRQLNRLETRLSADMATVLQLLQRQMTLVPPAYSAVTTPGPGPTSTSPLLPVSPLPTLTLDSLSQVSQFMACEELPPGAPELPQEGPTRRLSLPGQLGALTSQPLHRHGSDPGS

Row | Compound | hERG current change (%, negative = inhibition) at 10uM
1 | CCOC(=O)C1(Cc2ccccc2)CCN(Cc2cccc3nccnc23)CC1 | -59.9%
2 | COc1cc(C(=O)ON=C2C(C)=CC(=O)C=C2C)cc(OC)c1OC | -11.9%
3 | Cc1ccc(S(=O)(=O)N2CCC(C(=O)OCC(=O)N3CCc4ccccc43)CC2)cc1 | -25.4%
4 | O/N=C/c1cccc[n+]1CCCCCC[n+]1ccccc1/C=N/O.[Br-] | 20.1%
5 | CC(C)Oc1cccc(C(=O)Nc2ccc(NC(=O)c3ccco3)cc2)c1 | 6.06%
6 | COc1ccccc1NC(=O)COC(=O)CC(C)(C)CC1=NS(=O)(=O)c2ccccc2N1 | -69.9%
7 | O=[N+]([O-])c1ccc(-c2c(-c3ccccc3)ncc3cc(F)ccc23)cc1 | 1.58%
8 | C=CCn1c(SCc2cccc(C#N)c2)nnc1-c1ccccc1O | -30.4%
9 | c1csc(-c2nn3c(Cn4nnc5ccccc54)nnc3s2)c1 | 16.6%
10 | CN(C)c1ccc(C(=O)/C=C/c2ccccc2)cc1 | 8.65%
11 | CCN1CCN(CCCNC(=O)c2ccccc2NC(=O)C2=C(C)OCCS2)CC1 | 1.11%
12 | CCSc1nc2cc(OC)c(OC)cc2c(=O)n1CC | -2.16%
13 | COC(=O)c1[nH]c2cc(OC)ccc2c1NC(=O)c1c(F)cccc1F | 2.79%
14 | O=C(NN=C1C2CC3CC(C2)CC1C3)c1cccc(S(=O)(=O)N2CCOCC2)c1 | 0.586%
15 | O=C(CCc1ccccc1)NNC(=O)Cc1ccc(Cl)cc1 | 13.1%
16 | COc1ccc(C)c2sc(N(CCCN(C)C)C(=O)c3ccc4c(c3)OCCO4)nc12.Cl | -75.6%
17 | CCOC(=O)C1C2C=CC3(CN(Cc4cccs4)C(=O)C13)O2 (stereo not shown) | 1.73%
18 | COc1ccc(S(=O)(=O)NCC(c2cccnc2)N2CCN(c3ccccc3)CC2)cc1C (stereo not shown) | -79.2%
19 | CC(C)n1cnc2c(N(C)c3ccccc3)nc(N(CCN(C)C)Cc3ccccc3)nc21 | -73.1%
20 | O=C(CNC(=S)N(Cc1ccccc1F)C1CCCCC1)NC1CC1 | -4.74%
21 | O=C1CCc2cc(S(=O)(=O)NC3CCCCC3)ccc2N1 | -19.3%

Row | Compound | hERG current change (%, negative = inhibition) at 10uM
22 | COC(=O)c1ccc2c(c1)S(=O)(=O)NC(=NCCCN1CCOCC1)S2.Cl | -1%
23 | COC(=O)c1ccc(S(=O)(=O)NCc2ccco2)o1 | 6.1%
24 | NC(=O)c1ccc(NC(=O)CNC(=O)c2sc3ccccc3c2Cl)cc1 | 0.282%
25 | CCN1CCC(n2nccc2NC(=O)c2ccccc2Cl)CC1 | -21%
26 | CCN(CC)CCn1c(NCc2cccc(OC)c2)nc2ccccc21.Cl | -57.8%
27 | c1ccc(Oc2nnc(-c3cccs3)c3ccccc23)cc1 | -5.87%
28 | Oc1ccc(O)c(/C(=N/Nc2ccccc2)c2ccccc2)c1 | 11%
29 | COc1ccc(NC(=O)Cn2nnc(C(=O)NCc3cccs3)c2N)cc1 | 13.9%
30 | CCOC(=O)c1nn(C23CC4CC(CC(C4)C2)C3)c2c1C(=O)N(c1ccc(C)cc1)C2=O | 20.3%
31 | COC(=O)c1ccc(COC(=O)c2c(C)nn(Cc3ccccc3Cl)c2Cl)o1 | 10.9%
32 | CN(CC(=O)Nc1ccccc1C(F)(F)F)C(=O)CC1OC(=O)c2ccccc21 (stereo not shown) | 9.27%
33 | O=C(COC(=O)Cc1ccccc1[N+](=O)[O-])NCc1ccc(Cl)cc1 | -11%
34 | CCOC(=O)NC(Nc1sc2c(c1C(=O)OC)CCN(C)C2)(C(F)(F)F)C(F)(F)F | -13.2%
35 | Cc1ccnc(NC(=O)c2ccc(S(=O)(=O)N3CCCCC3)cc2)c1 | -17.9%
36 | CC(=O)N1c2ccc(S(=O)(=O)N3CCCC(C(=O)N4CCCCC4)C3)cc2CC1C (stereo not shown) | 19.2%
37 | O=C1CCN(Cc2ccc(Cl)cc2)N1 | 10.8%
38 | CCN(CC)CC(O)CN1c2ccccc2Sc2ccccc21 (stereo not shown) | -25%
39 | CN(C)c1cc[n+](CC(O)C[n+]2ccc(N(C)C)cc2)cc1.[O-][Cl+3]([O-])([O-])[O-] | 15.9%
40 | OCC1(Cc2ccc(F)cc2F)CCCN(CCCc2ccccc2)C1 (stereo not shown) | -82.9%
41 | CC(O)CNCc1ccc(Cl)cc1Cl.Cl (stereo not shown) | 12.3%
42 | O=C(CSc1nc2ccsc2c(=O)n1Cc1ccc(C(=O)O)cc1)NCc1ccco1 | 2.08%

Row | Compound | hERG current change (%, negative = inhibition) at 10uM
43 | COc1cccc(CCNC(=O)CCc2nnc(-c3ccc4c(c3)OCO4)o2)c1 | -7.05%
44 | CN(C)C(CNc1ccc(S(C)(=O)=O)cc1[N+](=O)[O-])c1ccccc1 (stereo not shown) | -12.6%
45 | Cc1cccc(N2CCN(C(=S)NCCc3ccccc3)CC2)c1C | -5.03%
46 | COc1cc(OC)c(OC)cc1CNCCc1ccc(OC)c(OC)c1 | -6.55%
47 | COc1nc(NC(C)=O)nc(C)c1Br | -1.69%
48 | CCCOc1ccc(N2C(=O)CC(SC(=NCC)NCC)C2=O)cc1 (stereo not shown) | 11.9%
49 | COc1cc(C(=O)Nc2ccc(S(=O)(=O)N3CCc4ccccc43)cc2)cc(OC)c1OC | -4.14%
50 | Cc1ccc2c(c1)NC(=O)C(CC(=O)NCCCN1CCc3ccccc3C1)O2 (stereo not shown) | -65.7%
51 | C=C(C)COc1ccc2c(C)c(CC(=O)N3C[C@H]4C[C@@H](C3)c3cccc(=O)n3C4)c(=O)oc2c1C | -49.2%
52 | CN(CC(=O)N1CCN(c2ccc(F)cc2)CC1)S(=O)(=O)c1ccc2c(c1)c(=O)n(C)c(=O)n2C | -0.425%
53 | COc1cc(NC(=S)N2CCN(C/C=C/c3ccccc3)CC2)cc(OC)c1 | -10.7%
54 | CS(=O)(=O)N(CC(=O)N1CCN(c2ccccc2)CC1)c1cccc(Br)c1 | -19.2%
55 | CCOc1ccccc1NC(=O)CSc1nc2ccccc2c(=O)n1CC1CCCO1 (stereo not shown) | -68%
56 | Cc1nn(CC(=O)Nc2ccc(S(=O)(=O)N(C)C)cc2)c(C)c1[N+](=O)[O-] | -5.89%
57 | COCCN1Cc2cccc(C(=O)N3CCN(c4cc(C)ccc4C)CC3)c2C1=O | -16.5%
58 | COc1ccc(OC)c(CN2CCC(CO)(CCOc3ccccc3)CC2)c1 | -76.2%
59 | O=c1[nH]c2ccc(Br)cc2c(-c2ccccc2)c1CN1CCOCC1 | -65.7%
60 | CC(C)c1ccccc1NC(=O)COC(=O)Cc1c[nH]c2ccccc12 | 7.28%
61 | COc1ccc(NC(=O)CCC(=O)c2cccs2)cc1Cl | 17.6%
